Records with an inconclusive call do not appear. The source made the active and inactive calls. Unless noted, calls follow the shape of the dose curve; as a rule, active = well fitted curve in the direction sought with a large enough effect; inconclusive = small, poorly fitted or top-dose-only effect, or another doubt; inactive = no such curve, though single readings can be large; an effect the other way counts as inactive or inconclusive.
What was measured:
[1] = Cell Viability - BJ (AID 421; calls by dose curve;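 also: potency is read from the fitted curve at half-maximal effect; cells exposed to compound for 40 hours at 37 °C before readout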); details: BJ fibroblast viability, qHTS
Summary of the method: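 Normal human BJ foreskin fibroblasts, 1500/well in complete medium, treated 40 hr at 37 °C. Cellular ATP by CellTiter-Glo luminescence; normalized to DMSO and 100 uM tamoxifen, AC50 from Hill fit.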

[2] = Cellular Toxicity (caspase-3) HepG2 (AID 654); details: HepG2 caspase-3 activation, luminescence, 0% = DMSO only, 100% = tamoxifen; series mostly up to 92.2 µM;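 also: cells exposed to compound for 16 hours before reading; 0% = DMSO alone and 100% = caspase signal from 100 µM tamoxifen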
Summary of the method: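 HepG2 cells (1500/well) in complete medium were treated with compounds for 16 hr at 37 °C. Caspase-3/7 activity was then read as luminescence from peptide-aminoluciferin cleavage. AC50 came from Hill fits, normalized to DMSO and 100 uM tamoxifen.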

[3] = Cellular Toxicity (caspase-3) BJ (AID 658); details: BJ fibroblasts, luminescence, normalized: DMSO 0%, staurosporine 100%; series mostly up to 91.7 µM
Summary of the method: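 Luminescent aminoluciferin-substrate cleavage reports caspase 3/7 activity in normal human BJ fibroblasts after 16 hr compound exposure at 37 °C. Normalized to DMSO (basal) and 10 uM staurosporine (100%); AC50 from Hill fit of concentration-response.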

[4] = Cellular Toxicity (caspase-3) MRC-5 (AID 659); details: MRC-5 cells, luminescence, normalized: DMSO 0%, 10 µM staurosporine 100%; series mostly up to 91.7 µM
Summary of the method: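 Luminescence from caspase-cleaved aminoluciferin substrate (Caspase-Glo 3/7, 1 hr RT) reports caspase 3/7 activity in MRC-5 lung fibroblasts after 16 hr compound exposure. Normalized to DMSO basal and 10 uM staurosporine as 100%; AC50 from Hill fits.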

[5] = Cellular Toxicity (caspase-3) Hek293 (AID 664); details: HEK293 caspase-3 activation, DMSO = 0%, 100 µM tamoxifen = 100%; at 92.2 µM (top of the series);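 also: cells exposed to compound for 16 h at 37 °C before readout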
Summary of the method: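 HEK293 cells were exposed to compounds in complete medium for 16 hr at 37 °C, then caspase-3/7 activity was read by Caspase-Glo 3/7 luminescence after 20 min at room temperature. Data normalized to DMSO and 100 uM tamoxifen; AC50 from Hill fits.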

[6] = Cellular Toxicity (caspase-3) N2a (AID 665); details: N2a cells, luminescence, normalized: DMSO 0%, 10 µM staurosporine 100%; series mostly up to 92.2 µM;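 also: compound exposure lasted 16 h at 37 °C before readout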
Summary of the method: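 Mouse N2a neuroblastoma cells (1500/well) were treated with compounds for 16 h at 37 °C, then caspase-3/7 activity was read by Caspase-Glo luminescence after 1 h at room temperature. Data were normalized to DMSO and 10 uM staurosporine; AC50 from Hill fits.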

[7] = Cellular Toxicity (caspase-3) NIH 3T3 (AID 666); details: NIH 3T3 caspase-3 activation, apoptosis/toxicity; series mostly up to 92.2 µM;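 also: caspase signal read after 16 h compound exposure; 0% = DMSO basal and 100% = 100 µM tamoxifen stimulation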
Summary of the method: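 Mouse NIH 3T3 fibroblasts (1000 cells/well) were treated with compound for 16 hr at 37°C in complete medium; caspase-3/7 activity was read by Caspase-Glo luminescence. Normalized to DMSO and 100 uM tamoxifen; AC50 from Hill fits.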

[8] = Cell Viability - LYMP2-001 (AID 921); details: LYMP2-001 lymphoblastoid cell viability; series mostly up to 92.2 µM;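 also: 0% = DMSO only and full inhibition = tetraoctylammonium bromide control wells; nearly all actives have a fitted effect of over 70% in size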
Summary of the method: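 Human lymphoblastoid LYMP2-001 cells, 2500 per well, in complete medium, treated 24 h at 37 C. Viability from cellular ATP by CellTiter-Glo luminescence; AC50 from Hill-equation fits of qHTS concentration-response.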

[9] = MultiTox-Fluor Cytotoxicity Assay - LYMP1-002 - Live Cells (AID 955); details: LYMP1-002 lymphoblastoid live-cell protease fluorescence viability; series mostly up to 46.1 µM; also: % is scaled to controls: 0 for no effect and ±100 for the full control effect
Summary of the method: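 Human lymphoblastoid LYMP1-002 cells, 2500/well in complete medium, rested 5 hr at 37 C, then exposed to compounds for 16 hr at 37 C. Live-cell protease cleavage of GF-AFC read by fluorescence (Ex/Em 405/510) after 60 min at room temperature; AC50 from Hill fits.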

[10] = MultiTox-Fluor Cytotoxicity Assay - LYMP1-003 - Live Cells (AID 962); details: LYMP1-003 lymphoblastoid cells, MultiTox-Fluor live-cell protease fluorescence; series mostly up to 92.2 µM;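 also: 0% = DMSO only and full loss = 92 µM tetraoctylammonium bromide; cytotoxic hits lower the live-cell protease signal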
Summary of the method: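 LYMP1-003 human lymphoblastoid cells (2500/well) in complete medium were preincubated 5 hr at 37 C, then exposed to compounds for 16 hr at 37 C. Live-cell protease cleavage of GF-AFC read by fluorescence (Ex/Em 405/510); AC50 from Hill fits.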

[11] = Cell Viability - LYMP2-021 (AID 974); details: LYMP2-021 lymphoblastoid cells viability; series mostly up to 92.2 µM;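 also: compound exposure lasts 24 hours at 37 °C; % is scaled to controls: 0 for no effect and ±100 for the full control effect; nearly all actives have a fitted effect of over 55% in size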
Summary of the method: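 Human lymphoblastoid cells (2500/well) were preincubated 5 hr at 37 C, then exposed to compounds for 24 hr at 37 C in complete medium. Intracellular ATP was read by CellTiter-Glo luminescence; AC50 came from Hill-equation fits of concentration-response data.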

[12] = Cell Viability - LYMP2-025 (AID 976); details: LYMP2-025 lymphoblastoid cell viability; series mostly up to 92.2 µM;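 also: plate controls were DMSO only for no effect and tetraoctylammonium bromide control for full effect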
Summary of the method: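 Human lymphoblastoid LYMP2-025 cells (2500/well) were pre-incubated 5 hr at 37 C, then treated with compounds for 24 hr at 37 C in complete medium. Viability was read as intracellular ATP by CellTiter-Glo luminescence; AC50 from Hill fits.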

[13] = Cell Viability - LYMP2-006 (AID 978); details: LYMP2-006 lymphoblastoid cell viability, qHTS; series mostly up to 92.2 µM; also: % is scaled to controls: 0 for no effect and ±100 for the full control effect; nearly all actives have a fitted effect of over 60% in size
Summary of the method: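 Human lymphoblastoid cells (LYMP2-006), 2500/well in complete medium, were treated with compound for 24 hr at 37 C. Cellular ATP was read by CellTiter-Glo luminescence after 30 min, and AC50 values came from Hill-equation fits of concentration-response data.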

[14] = Cell Viability - LYMP1-002 - Assay at 24 hr (AID 993); details: LYMP1-002 lymphoblastoid cells viability; series mostly up to 92.2 µM; also: % is scaled to controls: 0 for no effect and ±100 for the full control effect
Summary of the method: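 Human lymphoblastoid LYMP1-002 cells, 2500/well in complete medium, were treated with compounds for 24 h at 37 C; intracellular ATP was read by CellTiter-Glo luminescence. AC50 values came from Hill-equation fits of qHTS concentration-response data.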

[15] = Cell Viability - LYMP1-002 - Assay at 40 hr (AID 994); details: LYMP1-002 lymphoblastoid cell viability; series mostly up to 92.2 µM;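 also: 0% = DMSO only and full inhibition = 92 µM tetraoctylammonium bromide; nearly all actives have a fitted effect of over 60% in size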
Summary of the method: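 Human lymphoblastoid cells, 2500/well in complete medium, were preincubated 5 hr at 37 C, then exposed to compounds for 40 hr at 37 C. Intracellular ATP was read by CellTiter-Glo luminescence after 30 min at room temperature; AC50 from Hill-equation fits.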

[16] = qHTS Assay for Identification of Small Molecule Inducers of Hypoxia Response (AID 2120; active = well fitted curve in the direction sought with a large enough effect in the signal ratio, with a control signal flat, not every such curve was filed as active; the % refers to the signal ratio; also: 0% is about no effect); details: hypoxia response reporter cells, beta-lactamase ratio readout; series mostly up to 104 µM
Summary of the method: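 HRE-beta-lactamase reporter in CellSensor HRE-bla ME-180 cells, 2500 cells/well in Opti-MEM with 0.5% dialyzed FBS; compounds tested as titration series, 17 h at 37 degrees C. CCF4 substrate 2.5 h at room temperature; AC50 from 460/530 nm ratio.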

[17] = target: Peroxisome proliferator-activated receptor alpha (Homo sapiens) (UniProt Q07869); experiment: qHTS assay for small molecule agonists of the peroxisome proliferator-activated receptor alpha (PPARalpha) signaling pathway (AID 651778); details: PathHunter PPARalpha complementation, chemiluminescence, 6 h; hits give high values; also: % of control where 0% means no effect
Chain of Peroxisome proliferator-activated receptor alpha (Homo sapiens) (Q07869 whole entry, looked up): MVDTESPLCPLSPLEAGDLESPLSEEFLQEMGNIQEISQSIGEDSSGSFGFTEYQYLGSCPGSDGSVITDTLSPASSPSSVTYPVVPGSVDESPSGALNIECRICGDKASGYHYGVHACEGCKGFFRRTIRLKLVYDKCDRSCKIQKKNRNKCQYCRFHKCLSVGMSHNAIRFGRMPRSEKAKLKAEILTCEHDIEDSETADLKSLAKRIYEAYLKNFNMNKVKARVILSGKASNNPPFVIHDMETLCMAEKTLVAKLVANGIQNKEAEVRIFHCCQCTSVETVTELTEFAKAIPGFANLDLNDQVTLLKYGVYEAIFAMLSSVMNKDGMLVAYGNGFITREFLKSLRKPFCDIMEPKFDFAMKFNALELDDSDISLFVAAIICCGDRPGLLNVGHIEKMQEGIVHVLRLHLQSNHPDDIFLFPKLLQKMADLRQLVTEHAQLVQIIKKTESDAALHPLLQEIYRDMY
Summary of the method: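 Cells plated at 2,000/well and held overnight at 37 C, 5% CO2, then compound added by pin tool for 6 hr; after PathHunter detection reagent and 60 min at room temperature, chemiluminescence from enzyme complementation was read.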

[18] = qHTS assay for cell viability of the p53RE-bla HCT-116 cell line (AID 743292); details: p53RE-bla HCT-116 viability, ATP luminescence, 16 h; series mostly up to 95 µM; also: % is scaled to controls: 0 for no effect and ±100 for the full control effect; nearly all actives have a fitted effect of over 55% in size
Summary of the method: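 Quantitative high-throughput format: compounds in DMSO were pinned onto p53RE-bla HCT-116 cells (4,000/well) and incubated 16 h at 37 C. Total intracellular ATP, read by CellTiter-Glo luminescence, reflects viable cell number.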

[19] = MultiTox-Fluor Cytotoxicity Assay - LYMP1-001 - Dead Cells (AID 946); details: LYMP1-001 lymphoblastoid cells, dead-cell protease fluorescence; series mostly up to 92.2 µM;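 also: 0% = DMSO and 100% = tetraoctylammonium bromide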
Summary of the method: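 LYMP1-001 lymphoblastoid cells (2500/well) treated 16 h at 37 C. Dead-cell protease cleavage of bis-AAF-R110 read at Ex/Em 485/520. Normalized to DMSO and 15 uM tetraoctylammonium bromide; AC50 from Hill fits.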

[20] = MultiTox-Fluor Cytotoxicity Assay - LYMP1-003 - Dead Cells (AID 961); details: LYMP1-003 lymphoblastoid cells, dead-cell protease fluorescence; series mostly up to 92.2 µM;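 also: 0% = DMSO and 100% = tetraoctylammonium bromide; nearly all actives have a fitted effect of over 70% in size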
Summary of the method: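 LYMP1-003 human lymphoblastoid cells (2500/well) exposed to compound 16 h at 37 C in complete medium; dead-cell protease read with bis-AAF-R110 fluorescence (Ex/Em 485/520) after 60 min at room temperature. Normalized to DMSO and 15 uM tetraoctylammonium bromide; AC50 from Hill fit.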

Cc1cc(C)cc(OP(=O)(Oc2cc(C)cc(C)c2)Oc2cc(C)cc(C)c2)c1
inactive: Potency [1] > 92 µM | outcome [2] | outcome [3] | outcome [4] | caspase-3 activation [5] 1.43% | outcome [6] | Potency [7] | Potency [8] | outcome [9] | outcome [10] | Potency [11] | Potency [12] | Potency [13] | Potency [14] | Potency [15] | Potency [16] | max response [17] -0.353% | Potency [18]

O=C(O)C(Br)CBr (configuration not stated)
inactive: Potency [1] > 92 µM | outcome [2] | outcome [3] | outcome [4] | caspase-3 activation [5] 1.8% | outcome [6] | Potency [7] | Potency [8] | outcome [19] | outcome [9] | Potency [20] | outcome [10] | Potency [11] | Potency [12] | Potency [13] | Potency [14] | Potency [15] | Potency [16] | max response [17] 1.03% | Potency [18]

Brc1ccc(Oc2ccc(Br)cc2Br)c(Br)c1
inactive: Potency [1] > 92 µM | outcome [2] | outcome [3] | outcome [4] | caspase-3 activation [5] 19.3% | outcome [6] | Potency [7] | Potency [8] | outcome [19] | outcome [9] | Potency [20] | outcome [10] | Potency [11] | Potency [12] | Potency [13] | Potency [14] | Potency [15] | Potency [16] | max response [17] 6.57%
